Laboratory results published in PubChem BioAssay AID1159580 (chemical genetic matrix, 2015).
Several values for one entry are separate records, joined by “and”; a condition that tells them apart may be missing. Equal entries are not always repeated. Among all 5,500 compounds or so, about 2,000 (36%) were called active. Roughly 18% stayed inconclusive and do not appear here. Cut-off read from the data, not from the text of the source: active = normalized growth mostly below about 0.91 (no sharp cut-off); inconclusive = no clear call, values can overlap the other calls; inactive = mostly above about 0.92. The list shows a part of the results.

Assay: chemical genetic growth profiling, strain panel (AID 1159580);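 note: tested at 20 µM; growth read once vehicle control cultures reached saturation at 30 °C; 1 = growth at the plate median or of vehicle wells; lower values mean less growth of the strain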
Conditions: S. cerevisiae deletion strains, growth OD

Measured: normalized growth

NC(N)=N/N=C/c1c(Cl)cccc1Cl
active: locus YAL021C, strain ccr4, stronger effect = lower value 0.887 | locus YNL248C, strain rpa49, stronger effect = lower value 0.884
inactive: locus YAL026C, strain drs2, stronger effect = lower value 0.976 | locus YAL030W, strain snc1, stronger effect = lower value 0.981 | locus YBL061C, strain skt5, stronger effect = lower value 0.986 | locus YBR009C, strain hhf1, stronger effect = lower value 0.941 | locus YBR021W, strain FUR4, stronger effect = lower value 1.01 | locus YBR023C, strain chs3, stronger effect = lower value 0.968 | locus YBR171W, strain sec66, stronger effect = lower value 0.982 | locus YBR229C, strain ROT2, stronger effect = lower value 1.02 | locus YBR231C, strain swc5, stronger effect = lower value 0.984 | locus YBR279W, strain paf1, stronger effect = lower value 0.975 | locus YCL011C, strain gbp2, stronger effect = lower value 0.963 | locus YCL016C, strain dcc1, stronger effect = lower value 0.954 | locus YCL029C, strain bik1, stronger effect = lower value 1.01 | locus YCL069W, strain vba3, stronger effect = lower value 0.973 | locus YCR088W, strain abp1, stronger effect = lower value 0.973 | locus YDL005C, strain med2, stronger effect = lower value 0.972 | locus YDL035C, strain GPR1, stronger effect = lower value 1.02 | locus YDL040C, strain nat1, stronger effect = lower value 0.982 | locus YDL074C, strain BRE1, stronger effect = lower value 1.02 | locus YDL101C, strain DUN1, stronger effect = lower value 1.01 | locus YDL134C, strain PPH21, stronger effect = lower value 1.02 | locus YDL185W, strain tfp1, stronger effect = lower value 1.02 | locus YDL192W, strain arf1, stronger effect = lower value 1.03 | locus YDR001C, strain nth1, stronger effect = lower value 0.972 | locus YDR069C, strain doa4, stronger effect = lower value 0.968 | locus YDR101C, strain arx1, stronger effect = lower value 1.01 | locus YDR137W, strain rgp1, stronger effect = lower value 0.922 | locus YDR159W, strain sac3, stronger effect = lower value 0.919 | locus YDR162C, strain NBP2, stronger effect = lower value 1.02 | locus YDR195W, strain ref2 0.97 | locus YDR297W, strain sur2, stronger effect = lower value 0.978 | locus YDR318W, strain mcm21, stronger effect = lower value 1.01 | locus YDR334W, strain swr1, stronger effect = lower value 0.977 | locus YDR335W, strain msn5, stronger effect = lower value 0.976 | locus YDR388W, stronger effect = lower value 1.01 | locus YDR392W, strain spt3, stronger effect = lower value 0.916 | locus YDR502C, strain sam2, stronger effect = lower value 1.03 | locus YEL003W, strain gim4, stronger effect = lower value 0.963 | locus YEL037C, strain rad23, stronger effect = lower value 0.984 | locus YEL061C, strain CIN8 (second series), stronger effect = lower value 0.972 | locus YEL061C, strain CIN8, stronger effect = lower value 1.01 | locus YER015W, strain faa2, stronger effect = lower value 0.992 | locus YER016W, strain bim1, stronger effect = lower value 0.938 | locus YER110C, stronger effect = lower value 1.02 | locus YER111C, strain swi4, stronger effect = lower value 0.963 | locus YER155C, strain BEM2 (second series), stronger effect = lower value 0.989 | locus YER155C, strain BEM2, stronger effect = lower value 1 | locus YER167W, strain BCK2, stronger effect = lower value 1 | locus YFR010W, strain ubp6, stronger effect = lower value 0.988 | locus YGL078C, strain dbp3, stronger effect = lower value 1.03 | locus YGL086W, strain mad1, stronger effect = lower value 1.01 | locus YGL167C, strain pmr1, stronger effect = lower value 0.981 | locus YGL173C, strain kem1, stronger effect = lower value 0.977 | locus YGL227W, strain vid30, stronger effect = lower value 0.964 | locus YGL240W, strain doc1, stronger effect = lower value 0.986 | locus YGL248W, strain PDE1, stronger effect = lower value 1.01 | locus YGL253W, strain hxk2, stronger effect = lower value 0.96 | locus YGR135W, strain pre9, stronger effect = lower value 1.03 | locus YGR252W, strain gcn5, stronger effect = lower value 1.03 | locus YHR013C, strain ard1, stronger effect = lower value 0.889 | locus YHR027C, strain rpn1, stronger effect = lower value 0.967 | locus YHR030C, strain SLT2, stronger effect = lower value 1 and 0.981 | locus YHR079C, strain IRE1 (second series), stronger effect = lower value 1 | locus YHR079C, strain IRE1, stronger effect = lower value 0.987 | locus YHR094C, strain hxt1, stronger effect = lower value 1.01 | locus YHR129C, strain ARP1, stronger effect = lower value 1.01 | locus YHR142W, strain chs7, stronger effect = lower value 0.978 | locus YHR200W, strain rpn10, stronger effect = lower value 1.03 | locus YIL066C, strain RNR3, stronger effect = lower value 1.02 | locus YIL073C, strain SPO22, stronger effect = lower value 1.04 | locus YIL125W, strain kgd1, stronger effect = lower value 1.01 | locus YIR030C, strain dcg1, stronger effect = lower value 1.01 | locus YJL092W, strain hpr5, stronger effect = lower value 0.978 | locus YJL095W, strain BCK1 (second series), stronger effect = lower value 0.982 | locus YJL095W, strain BCK1, stronger effect = lower value 1 and 0.981 | locus YJL115W, strain asf1, stronger effect = lower value 0.964 | locus YJL129C, strain trk1, stronger effect = lower value 1.03 | locus YJL134W, strain LCB3, stronger effect = lower value 1 | locus YJL154C, strain vps35, stronger effect = lower value 0.969 | locus YJL164C, strain tpk1, stronger effect = lower value 0.931 | locus YJL166W, strain qcr8, stronger effect = lower value 0.996 | locus YJL168C, strain set2, stronger effect = lower value 1.01 | locus YJL187C, strain SWE1 (second series), stronger effect = lower value 1.02 | locus YJR043C, strain POL32, stronger effect = lower value 1.02 | locus YJR066W, strain TOR1, stronger effect = lower value 0.936 | locus YJR075W, strain HOC1, stronger effect = lower value 1.01 | locus YKL009W, strain mrt4, stronger effect = lower value 1.01 | locus YKL068W, stronger effect = lower value 1.01 | locus YKL085W, strain MDH1 (second series), stronger effect = lower value 1 | locus YKL085W, strain MDH1, stronger effect = lower value 1 | locus YKL160W, strain elf1, stronger effect = lower value 0.983 | locus YKL190W, strain CNB1, stronger effect = lower value 1.01 | locus YKR001C, strain vps1, stronger effect = lower value 1.05 | locus YKR026C, strain gcn3, stronger effect = lower value 0.991 | locus YKR091W, strain srl3, stronger effect = lower value 0.979 | locus YLL001W, strain dnm1, stronger effect = lower value 1.01 | locus YLL026W, stronger effect = lower value 0.977 | locus YLL041C, strain sdh2, stronger effect = lower value 0.981 | locus YLR027C, strain aat2, stronger effect = lower value 0.977 | locus YLR039C, strain RIC1, stronger effect = lower value 0.965 | locus YLR058C, strain SHM2, stronger effect = lower value 1.02 | locus YLR102C, strain apc9, stronger effect = lower value 1.01 | locus YLR113W, strain HOG1, stronger effect = lower value 1 | locus YLR221C, strain rsa3, stronger effect = lower value 0.968 | locus YLR258W, strain gsy2, stronger effect = lower value 0.973 | locus YLR262C, strain YPT6 (second series), stronger effect = lower value 0.978 | locus YLR262C, strain YPT6, stronger effect = lower value 1.02 | locus YLR268W, strain sec22, stronger effect = lower value 1 | locus YLR320W, strain mms22, stronger effect = lower value 0.949 | locus YLR330W, strain CHS5, stronger effect = lower value 1.01 | locus YLR342W, strain FKS1 (second series), stronger effect = lower value 1.02 | locus YLR342W, strain FKS1, stronger effect = lower value 0.977 | locus YLR357W, strain rsc2, stronger effect = lower value 0.972 | locus YLR370C, strain arc18, stronger effect = lower value 0.974 | locus YLR371W, strain rom2, stronger effect = lower value 1.02 | locus YLR384C, strain iki3, stronger effect = lower value 0.99 | locus YLR418C, strain cdc73, stronger effect = lower value 1.02 | locus YML016C, strain PPZ1, stronger effect = lower value 1.01 | locus YML032C, strain rad52, stronger effect = lower value 1.02 | locus YML120C, strain ndi1, stronger effect = lower value 0.977 | locus YML124C, strain tub3, stronger effect = lower value 1.01 | locus YMR058W, strain fet3, stronger effect = lower value 0.971 | locus YMR078C, strain ctf18, stronger effect = lower value 1.02 | locus YMR125W, strain sto1, stronger effect = lower value 0.931 | locus YMR129W, stronger effect = lower value 0.984 | locus YMR205C, strain PFK2, stronger effect = lower value 0.986 | locus YMR223W, strain ubp8, stronger effect = lower value 1.02 | locus YMR231W, strain pep5, stronger effect = lower value 0.987 | locus YMR263W, strain SAP30, stronger effect = lower value 1.01 | locus YMR307W, strain GAS1, stronger effect = lower value 0.988 | locus YNL067W, strain RPL9B, stronger effect = lower value 1.01 | locus YNL071W, strain lat1, stronger effect = lower value 0.982 | locus YNL128W, strain TEP1, stronger effect = lower value 1.02 | locus YNL153C, strain GIM3, stronger effect = lower value 1.01 | locus YNL183C, strain NPR1, stronger effect = lower value 0.952 | locus YNL209W, strain ssb2, stronger effect = lower value 0.968 | locus YNL233W, strain BNI4, stronger effect = lower value 1 | locus YNL250W, strain rad50, stronger effect = lower value 1.04 | locus YNL271C, strain bni1, stronger effect = lower value 1.02 | locus YNL298W, strain CLA4, stronger effect = lower value 1.05 | locus YNL307C, strain MCK1, stronger effect = lower value 1.02 | locus YNL322C, strain KRE1 (second series), stronger effect = lower value 0.956 | locus YNL322C, strain KRE1, stronger effect = lower value 1 | locus YNR049C, strain mso1, stronger effect = lower value 0.966 | locus YNR052C, strain pop2, stronger effect = lower value 1.01 | locus YOL012C, strain htz1 0.878 | locus YOL147C, strain pex11, stronger effect = lower value 1.02 | locus YOR001W, strain rrp6, stronger effect = lower value 0.957 | locus YOR061W, strain CKA2, stronger effect = lower value 1.01 | locus YOR069W, strain VPS5, stronger effect = lower value 1.01 | locus YOR070C, strain gyp1, stronger effect = lower value 0.977 | locus YOR080W, strain dia2, stronger effect = lower value 0.98 | locus YOR083W, strain WHI5, stronger effect = lower value 0.952 | locus YOR106W, strain vam3, stronger effect = lower value 0.993 | locus YOR136W, strain idh2, stronger effect = lower value 1.02 | locus YOR144C, strain elg1, stronger effect = lower value 1.02 | locus YOR184W, strain ser1, stronger effect = lower value 1.02 | locus YOR231W, strain MKK1, stronger effect = lower value 0.987 | locus YOR265W, strain rbl2, stronger effect = lower value 0.985 | locus YOR270C, strain vph1, stronger effect = lower value 0.922 | locus YOR290C, strain snf2, stronger effect = lower value 0.918 | locus YOR316C, strain cot1, stronger effect = lower value 1.01 | locus YPL051W, strain arl3, stronger effect = lower value 0.981 | locus YPL078C, strain atp4, stronger effect = lower value 0.974 | locus YPL106C, strain sse1, stronger effect = lower value 0.921 | locus YPL240C, strain hsp82, stronger effect = lower value 0.977 | locus YPL241C, strain CIN2, stronger effect = lower value 1.02 | locus YPL256C, strain CLN2, stronger effect = lower value 0.987 | locus YPR119W, strain clb2, stronger effect = lower value 1.02 | locus YPR141C, strain kar3, stronger effect = lower value 1.02 | locus YPR163C, strain tif3, stronger effect = lower value 1.02 | locus YPR167C, strain met16, stronger effect = lower value 1.01 | strain wtn01, stronger effect = lower value 1.01
